15 compounds from PubChem BioAssay (Tox21) can be followed below.

Results filed as inconclusive are left out. Calls of active or inactive are those of the source. Unless noted, calls come from the whole dose curve.

Assay [1] is described as follows: Nuclear factor erythroid 2-related factor 2/antioxidant responsive element (Nrf2/ARE) small molecule agonists: qHTS cell viability counter screen in human keratinocytes (AID 1919968; active = well fitted curve in the direction sought with a large enough effect in the repeat runs; an effect the other way counts as inactive or inconclusive; note: nearly all actives have a fitted effect of over 55% in size; note: potency is the fitted concentration of half-maximal effect). Put shortly:
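In human HaCaT keratinocytes stably expressing an ARE-driven luciferase, compound exposure lasted 23 h at 37 C under 5% CO2. Viable cells are quantified with a protease-based fluorogenic reagent (CellTiter-Fluor) read 1 h after addition.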
For orientation: In qHTS, concentration-response curves come from the screen itself.

In assay [2] the target is Gonadotropin-releasing hormone receptor (Homo sapiens) (UniProt P30968). Description: Human gonadotropin-releasing hormone receptor (GnRHR) small molecule agonists, calcium flux assay in GnRHR-HEK293 cells (AID 1920063). Note: nearly all actives have a fitted effect of over 35% in size. The method, boiled down:
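Intracellular calcium rise is the read-out: engineered human GnRHR HEK293 cells, dye-loaded, are exposed to DMSO-dissolved compounds and fluorescence at Ex/Em 480/540 is tracked for 3 min.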
(In general: Calcium flux is commonly read through the fluorescence of an indicator in the cells.)

Assay [3] addresses KiSS-1 receptor (Homo sapiens) (UniProt Q969F8). The assay can be described thus: Human kisspeptin (KISS1R) small molecule agonists, calcium flux assay in KISS1R-HEK293 cells (AID 1920064; active = well fitted curve in the direction sought with a large enough effect in the repeat runs; an effect the other way counts as inactive or inconclusive). Put shortly: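 Concentration-response testing used 15 concentrations in triplicate on human KISS1R-expressing HEK293 cells. Calcium-dependent fluorescence (Ex/Em 480/540) was followed kinetically for 3 min after compound transfer.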

Assay [4] can be described thus: G protein-coupled receptor (GPCR) small molecule agonists, calcium flux assay: HEK293 wild type cell line counter screen (AID 1920065). Put shortly:
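Fluorescence intensity signals activation. After overnight (18 h) culture and a 1 h calcium dye load at 37 C, compounds are added by pin tool and the plate read at 480/540 nm for 3 min in 1 s steps.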

Assay [5] can be described thus: p53 small molecule agonists, cell-based qHTS assay with human liver microsomes: qHTS cell viability counter screen (AID 1963579). Note: nearly all actives have a fitted effect of over 45% in size. Note: potency is the fitted concentration of half-maximal effect. The method, boiled down:
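Cytotoxicity counter screen: p53RE-bla, 4,000 cells/well; 5 h settle, 37 C/5% CO2; cpd + HLM 0.5 mg/mL + NADPH 0.5 mg/mL (final); 16 h, 37 C; CellTiter-Glo, 30 min RT, luminescence.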

Assay [6] can be described thus: p53 small molecule agonists, cell-based qHTS assay with rat liver microsomes: qHTS cell viability counter screen (AID 1963580). Note: nearly all actives have a fitted effect of over 45% in size. Put shortly: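 Luminescent ATP readout (CellTiter-Glo, 30 min at room temperature) reports viability of p53RE-bla HCT-116 cells after 16 h at 37 C with test compounds under metabolic activation by rat liver microsomes and NADPH at 0.5 mg/mL final each.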

Assay [7] in a line: p53 small molecule agonists, cell-based qHTS assay: qHTS cell viability counter screen (AID 1963581). Note: nearly all actives have a fitted effect of over 45% in size. Put shortly:
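Luminescence from CellTiter-Glo, reflecting ATP content, serves as the cytotoxicity measure; it is taken after the 2 h reporter substrate step in HCT-116 p53RE-bla cells dosed for 16 h at 37 C.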

The target in assay [8] is 5-hydroxytryptamine receptor 2A (Homo sapiens) (UniProt P28223). Description: 5-hydroxytryptamine receptor 2A (HTR2A) small molecule agonists, cell-based qHTS assay (AID 1963587). Note: nearly all actives have a fitted effect of over 30% in size. Put shortly:
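HTR2A-CHO cells, plated 18 h at 37 C/5% CO2, dye-loaded 1 h at 37 C; compounds in DMSO added by pin tool (agonist mode). Intracellular calcium flux read as kinetic fluorescence on FDSS over 2 min at 1 s intervals.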

Assay [9] has as its target Muscarinic acetylcholine receptor M1 (Homo sapiens) (UniProt P11229). Description: Cholinergic receptor muscarinic 1 (CHRM1) small molecule antagonists, cell-based qHTS assay (AID 1963588). Note: nearly all actives have a fitted effect of over 40% in size. Note: potency is the fitted concentration of half-maximal effect. Put shortly: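 Compounds were tested at 15 concentrations in three independent runs. Dye-loaded CHRM1-CHO cells were exposed 5 min at room temperature before stimulation by acetylcholine added at 50nM. Intracellular calcium was read kinetically on FDSS for 3 min.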

Assay [10] has the same target. The assay can be described thus: Cholinergic receptor muscarinic 1 (CHRM1) small molecule agonists, cell-based qHTS assay (AID 1963589). Note: nearly all actives have a fitted effect of over 35% in size. The method, boiled down: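 Fluorescent calcium dye reports M1 activation in stably transfected CHO cells. Compounds, 15 concentrations, added after 1 h dye loading at 37 C; kinetic reading at 1 sec intervals.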
Assay [11] is described as follows: cAMP Responsive Elements (CRE) small molecule agonists, cell-based qHTS assay (AID 1963590). The method, boiled down:
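Compound exposure lasted 3 h at 37 C/5% CO2 in CRE-bla HEK 293T cells grown in assay medium with 10% dialyzed FBS and 25 mM HEPES. Reporter signal came from LiveBLAzer B/G FRET substrate, 2 h, room temperature.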

Assay [12] is described as follows: cAMP Responsive Elements (CRE) small molecule antagonists, cell-based qHTS assay (AID 1963591; active = well fitted inhibition curve with a large enough effect in the signal ratio in the repeat runs, not every such curve was filed as active; the % refers to the signal ratio). Put shortly:
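Stimulation used NKH477 at a final 0.25 uM for 3 h in compound-treated CRE-bla HEK293T cells, seeded 18 h beforehand. Reporter activity was measured with LiveBLAzer B/G FRET substrate after 2 h at room temperature.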

For assay [13], the target named is Beta-2 adrenergic receptor (Homo sapiens) (UniProt P07550). The assay can be described thus: Adrenergic beta2 receptor (ADRB2) small molecule antagonists, cell-based qHTS assay (AID 1963592). Note: series mostly up to about 92 µM; nearly all actives have a fitted effect of over 50% in size. Put shortly: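 Assay format: CHO-ADRB2 cells, 18-20hr seeding at 37C/5% CO2, then compound plus 1nM isoproterenol agonist mix for 0.5hr RT. Homogeneous time-resolved fluorescence cAMP detection after 1hr, expressed as 665/615 nm ratio.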
Chain of Beta-2 adrenergic receptor (Homo sapiens) (P07550 whole entry, looked up): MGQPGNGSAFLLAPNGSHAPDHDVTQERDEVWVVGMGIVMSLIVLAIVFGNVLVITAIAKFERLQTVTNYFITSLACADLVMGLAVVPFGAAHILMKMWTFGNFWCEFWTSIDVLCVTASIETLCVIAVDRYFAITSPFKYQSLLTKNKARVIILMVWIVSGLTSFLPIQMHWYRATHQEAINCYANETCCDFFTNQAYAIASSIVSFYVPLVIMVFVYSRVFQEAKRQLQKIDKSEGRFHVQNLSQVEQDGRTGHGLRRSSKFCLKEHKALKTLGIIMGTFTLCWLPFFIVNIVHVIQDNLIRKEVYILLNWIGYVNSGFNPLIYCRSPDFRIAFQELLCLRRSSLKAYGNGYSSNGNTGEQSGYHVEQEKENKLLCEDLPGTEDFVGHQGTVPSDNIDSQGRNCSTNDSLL

The target in assay [14] is D(2) dopamine receptor (Homo sapiens) (UniProt P14416). The assay can be described thus: Dopamine D2 receptor (DRD2) small molecule agonists, cell-based qHTS assay (AID 1963594). Note: nearly all actives have a fitted effect of over 35% in size. The method, boiled down: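 HEK293 cells stably expressing DRD2 were cultured 24 h at 37 C, then given Ro20-1724 (0.1 mM final) and compounds for 10 min at room temperature. NKH477 (200nM) was then added for 30 min. cAMP was read by HTRF.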
Chain of D(2) dopamine receptor (Homo sapiens) (P14416 whole entry, looked up): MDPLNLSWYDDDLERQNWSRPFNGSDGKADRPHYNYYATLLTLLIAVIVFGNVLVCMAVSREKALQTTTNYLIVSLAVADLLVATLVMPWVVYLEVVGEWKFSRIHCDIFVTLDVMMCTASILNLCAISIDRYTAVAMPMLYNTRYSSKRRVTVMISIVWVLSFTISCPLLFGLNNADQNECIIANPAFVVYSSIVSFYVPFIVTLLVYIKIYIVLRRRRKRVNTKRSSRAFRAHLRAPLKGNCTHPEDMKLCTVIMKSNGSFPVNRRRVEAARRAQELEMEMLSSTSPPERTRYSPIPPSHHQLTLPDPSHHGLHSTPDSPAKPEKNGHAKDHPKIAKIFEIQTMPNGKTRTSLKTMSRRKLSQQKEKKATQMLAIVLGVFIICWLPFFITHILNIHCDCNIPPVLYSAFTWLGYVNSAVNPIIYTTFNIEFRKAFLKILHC

The target is the same in assay [15]. Description: Dopamine D2 receptor (DRD2) small molecule antagonists, cell-based qHTS assay (AID 1963595; active = well fitted inhibition curve with a large enough effect in the signal ratio in the repeat runs, with a control signal flat; the % refers to the signal ratio). Put shortly:
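Antagonist mode in DRD2-HEK293 cells: after compound addition with 0.1 mM Ro20-1724, cells received quinpirole (12 nM) and NKH477 (200 nM) for 30 min at room temperature; HTRF cAMP read after 1 h detection.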

The target of assay [16] is 5-hydroxytryptamine receptor 2A (Homo sapiens) (UniProt P28223). Description: 5-hydroxytryptamine receptor 2A (HTR2A) small molecule antagonists, cell-based qHTS assay (AID 1963586). Note: nearly all actives have a fitted effect of over 45% in size. The method, boiled down:
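CHO cells stably expressing human HTR2A were plated for 18 h at 37 C, then loaded with calcium dye for 1 h. Compounds were preincubated 5 min at room temperature before DOI (4 nM solution) was added. Kinetic fluorescence was read for 3 min.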

In assay [17] the target is Beta-2 adrenergic receptor (Homo sapiens) (UniProt P07550). Description: Adrenergic beta2 receptor (ADRB2) small molecule agonists, cell-based qHTS assay (AID 1963593).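 Note: CHO cells stably overexpressing human ADRB2.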 The method, boiled down:
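CHO cells stably over-expressing ADRB2 were plated overnight at 37C, then dosed with compounds plus a stimulation mix containing 100uM IBMX and 25uM Ro-20-1724 for 0.5hr at room temperature. cAMP was measured by HTRF competition, 1hr.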

Chain of 5-hydroxytryptamine receptor 2A (Homo sapiens) (P28223 whole entry, looked up): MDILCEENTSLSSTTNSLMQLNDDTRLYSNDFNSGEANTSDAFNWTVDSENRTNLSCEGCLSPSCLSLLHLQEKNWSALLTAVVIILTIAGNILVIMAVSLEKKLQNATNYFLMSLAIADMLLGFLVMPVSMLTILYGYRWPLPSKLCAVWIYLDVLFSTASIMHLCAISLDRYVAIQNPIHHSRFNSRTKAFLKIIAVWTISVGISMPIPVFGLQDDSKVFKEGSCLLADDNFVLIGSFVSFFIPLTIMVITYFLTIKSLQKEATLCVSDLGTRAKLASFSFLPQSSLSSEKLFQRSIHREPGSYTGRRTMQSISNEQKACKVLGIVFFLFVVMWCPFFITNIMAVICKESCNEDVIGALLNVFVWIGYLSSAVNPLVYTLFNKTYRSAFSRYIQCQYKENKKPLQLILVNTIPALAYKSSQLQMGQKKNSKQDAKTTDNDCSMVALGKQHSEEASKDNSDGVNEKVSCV
Chain of Gonadotropin-releasing hormone receptor (Homo sapiens) (P30968 whole entry, looked up): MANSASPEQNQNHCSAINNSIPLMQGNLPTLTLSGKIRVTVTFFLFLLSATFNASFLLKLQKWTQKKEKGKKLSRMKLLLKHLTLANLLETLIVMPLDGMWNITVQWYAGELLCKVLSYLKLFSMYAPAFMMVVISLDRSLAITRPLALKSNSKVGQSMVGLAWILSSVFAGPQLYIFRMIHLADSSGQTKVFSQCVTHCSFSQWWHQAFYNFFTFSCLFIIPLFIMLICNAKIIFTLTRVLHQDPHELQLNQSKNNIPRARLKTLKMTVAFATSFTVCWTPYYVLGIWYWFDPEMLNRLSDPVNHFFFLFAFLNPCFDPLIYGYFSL
Chain of KiSS-1 receptor (Homo sapiens) (Q969F8 whole entry, looked up): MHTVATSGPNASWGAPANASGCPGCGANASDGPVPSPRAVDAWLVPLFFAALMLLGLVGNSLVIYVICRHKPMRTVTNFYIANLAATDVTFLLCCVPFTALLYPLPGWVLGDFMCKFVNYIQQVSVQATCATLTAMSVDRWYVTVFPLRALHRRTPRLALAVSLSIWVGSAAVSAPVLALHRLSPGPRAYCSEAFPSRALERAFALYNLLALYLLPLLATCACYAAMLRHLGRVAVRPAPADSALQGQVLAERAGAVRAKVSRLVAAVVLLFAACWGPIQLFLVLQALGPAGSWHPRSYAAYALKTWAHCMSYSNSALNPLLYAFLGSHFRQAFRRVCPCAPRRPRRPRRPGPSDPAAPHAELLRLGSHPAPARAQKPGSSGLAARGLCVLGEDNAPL
Chain of Muscarinic acetylcholine receptor M1 (Homo sapiens) (P11229 whole entry, looked up): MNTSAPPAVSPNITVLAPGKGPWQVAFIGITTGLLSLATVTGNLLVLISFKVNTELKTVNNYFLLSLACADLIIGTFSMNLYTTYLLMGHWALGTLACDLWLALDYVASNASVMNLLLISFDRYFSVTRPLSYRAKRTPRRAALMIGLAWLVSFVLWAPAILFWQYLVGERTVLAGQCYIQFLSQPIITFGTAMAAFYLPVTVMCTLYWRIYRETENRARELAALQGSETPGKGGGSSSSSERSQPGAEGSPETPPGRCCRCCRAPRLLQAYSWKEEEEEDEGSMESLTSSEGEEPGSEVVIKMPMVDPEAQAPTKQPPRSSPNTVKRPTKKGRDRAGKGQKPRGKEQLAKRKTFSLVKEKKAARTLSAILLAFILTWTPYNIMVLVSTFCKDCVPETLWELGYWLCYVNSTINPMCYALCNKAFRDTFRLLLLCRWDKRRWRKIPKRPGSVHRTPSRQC

On to `Cc1ccc(Nc2c(F)cccc2Cl)c(CC(=O)O)c1`, for which the Potency entry in [1], in assay [2], in [3], in assay [4], in assay [5] and in assay [6] was “inactive” throughout. In addition, the Potency entry in [7], in [8], in assay [9], in assay [10], in assay [11] and in [12] was “inactive” throughout. Besides, the Potency entry in assay [13], in [14] and in assay [15] was “inactive” each time.
Regarding `CCC(C)[O-].CCC(C)[O-].CCOC(=O)/C=C(/C)[O-].[Al+3]`, the Potency entry in assay [1], in assay [2], in [3], in [4], in assay [5] and in assay [6] was “inactive” throughout. Moreover, the Potency entry in assay [7], in assay [16], in assay [8], in assay [10], in assay [11] and in assay [12] was “inactive” throughout. In addition, the Potency result in assay [13], in assay [14] and in assay [15] was “inactive” each time.
With `CC(C)O.CC(C)O.CCOC(=O)/C=C(\C)O.CCOC(=O)/C=C(\C)O.[Ti]`, the Potency result in assay [1], in [2], in [3], in assay [4], in assay [5] and in [6] was “inactive” in each case. Further, the Potency result in [16], in assay [8], in [9], in assay [10], in assay [11] and in assay [12] was “inactive” throughout. Moreover, the Potency result in assay [13], in assay [17], in [14] and in assay [15] was “inactive” in each case.
Take `Cc1ccc(C(C)OC(=O)C2(C)CCC(C(=O)O)C2(C)C)cc1` (stereo unspecified): the Potency entry in assay [1], in assay [2], in assay [3], in [4], in assay [5] and in assay [6] was “inactive” each time. Also, the Potency result in assay [7], in assay [8], in [9], in assay [10], in [11] and in assay [13] was “inactive” in each case. Besides, the Potency result in [14] and in assay [15] was “inactive” throughout.
For `COC(=O)CC(C)=O`, the Potency result in assay [1], in assay [2], in assay [3], in assay [4], in [5] and in [6] was “inactive” in each case. Besides, the Potency result in [16], in assay [9], in assay [11], in [13], in [14] and in assay [15] was “inactive” throughout.
Regarding `C=C(C)C(=O)OCCOCCOC(=O)C(=C)C`, the Potency entry in [1], in assay [2], in assay [3], in assay [4], in assay [5] and in [16] was “inactive” throughout. For the same compound, the Potency result in assay [8], in assay [9], in assay [10], in [13], in [14] and in [15] was “inactive” in each case.
As for `COC(=O)CC(=O)C(C)(C)C`, the Potency result in [1], in assay [2], in assay [3], in [4], in [5] and in assay [6] was “inactive” in each case. Further, the Potency entry in assay [7], in [16], in assay [8], in assay [9], in assay [10] and in [12] was “inactive” in each case. Besides, the Potency result in assay [13], in [17] and in [15] was “inactive” throughout.
Consider `Clc1cccc(C(c2ccc3nc[nH]c3c2)n2ccnc2)c1` (stereo unspecified), for which the Potency entry in assay [1], in assay [2], in [3], in assay [4], in [5] and in assay [6] was “inactive” throughout. Also, the Potency entry in assay [7], in assay [16], in assay [9], in assay [10], in assay [11] and in assay [12] was “inactive” each time. For the same compound, the Potency result in assay [13], in assay [14] and in assay [15] was “inactive” each time.
For `COc1ccc2cc1Oc1ccc(cc1)C[C@H]1c3c(cc4c(c3Oc3cc5c(cc3OC)CCN(C)[C@@H]5C2)OCO4)CCN1C`, the Potency is 23.7 µM (active) in [1] and 20.5 µM (active) in [9]. Also, the Potency entry in assay [2], in assay [3], in [4], in assay [5], in [6] and in [16] was “inactive” throughout. For the same compound, the Potency entry in assay [13] and in assay [14] was “inactive” in each case.
Regarding `CCCCCCC(C)Nc1ccc(Nc2ccccc2)cc1` (stereo unspecified), the Potency in assay [1] is 48.6 µM (active); in [5] it was 40.8 µM (active). The Potency result in [2], in assay [3], in [4], in assay [6], in assay [7] and in assay [16] was “inactive” throughout. Further, the Potency entry in [9], in assay [10], in [13] and in [14] was “inactive” each time.
As to `C/C=C/C=N/NC(=O)c1ccncc1`, the Potency result in assay [1], in assay [2], in assay [3], in [4], in [5] and in assay [6] was “inactive” throughout. In addition, the Potency entry in assay [7], in assay [16], in assay [8], in assay [9], in [10] and in assay [13] was “inactive” each time. The Potency result in assay [17] and in [15] was “inactive” each time.
As for `COC(C)(C)OC`, the Potency entry in assay [1], in [2], in assay [3], in assay [4], in assay [6] and in assay [7] was “inactive” throughout. The Potency result in [16], in [8], in [10], in assay [11], in assay [12] and in assay [13] was “inactive” each time. Further, the Potency entry in assay [14] and in assay [15] was “inactive” in each case.
Regarding `OC[C@H]1O[C@@H](n2cnc3c(=S)nc[nH]c32)[C@H](O)[C@@H]1O`, the Potency result in assay [1], in assay [2], in assay [3], in [4], in [5] and in assay [6] was “inactive” each time. Further, the Potency result in [16], in [9], in [10], in assay [11], in assay [12] and in assay [17] was “inactive” in each case. In addition, the Potency entry in assay [14] and in [15] was “inactive” in each case.
Take `CCCCCCCCCCl`: the Potency result in assay [1], in [2], in assay [3], in assay [4], in [5] and in assay [6] was “inactive” each time. Also, the Potency entry in assay [16], in assay [8], in assay [9], in assay [10], in assay [11] and in assay [12] was “inactive” throughout. Also, the Potency entry in assay [13] and in assay [15] was “inactive” in each case.
Take `Cc1ccc(S(=O)(=O)NC(=O)NC2CCCCC2)cc1`: the Potency result in assay [1], in assay [2], in assay [3], in assay [4], in assay [5] and in assay [6] was “inactive” throughout. In addition, the Potency result in [7], in assay [8], in assay [9], in assay [10], in assay [11] and in [12] was “inactive” each time. Moreover, the Potency entry in assay [13] and in assay [15] was “inactive” in each case.
